Bioassay records: PubChem, several laboratories
In the library only some 3.8% were active in any assay of this set; here they are far more common.
tim23-1 inh: growth inhibitors of tim23-1 mutant yeast; inhibition, % at 20 µM; hit rate 1.3% among 330,000; S. cerevisiae tim23-1 growth, BacTiter-Glo luminescence, 24 h;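 active means growth inhibition of the mutant yeast at or above 50%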;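 further: temperature-sensitive mutant grown at 25 °C; plate controls were DMSO-treated mutant yeast for no effect and medium wells lacking yeast for full effect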
NLRP3 yeast inh: inhibitors of NALP3 inflammasome in yeast; inhibition, % at 10 µM; AID 2825; Yeast reconstituted NLRP3/ASC/caspase-1, beta-gal luminescence, 24 h; hit rate 0.39% among 330,000;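 active means inhibition of 50% or more; inactive means inhibition below 50%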;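 further: plate controls were induced DMSO wells for no effect and uninduced yeast grown without galactose for full effect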
Yeast superoxide: lowers age-related superoxide in aged yeast cells; hit rate 0.18% among 330,000; S. cerevisiae aged cells, superoxide DHE fluorescence; hits give low values; AID 2690; superoxide response (% of plate mean), % at 10 µM;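 active means superoxide response under a set limit, about three screen SD below normal, cut at about 65% in these data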;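 further: yeast aged for seven days with compound at 30 °C before DHE staining; 100% = average MFI of all compound-treated wells on the plate with controls excluded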
tim10-1 inh: tim10-1 yeast growth inhibition | S. cerevisiae tim10-1 ts strain growth, BacTiter-Glo, 24 h | inhibition, % at 20 µM | hit rate 2.2% among 330,000;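 active means inhibition of at least 40%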;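 further: mutant grown at 25 °C; 0% = DMSO wells with yeast and 100% = wells holding no yeast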
TIM10 inh: TIM10 yeast growth inhibition; S. cerevisiae TIM10 strain growth, BacTiter-Glo luminescence, 24 h; inhibition, % at 10 µM; hit rate 1.4% among 330,000;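 active means inhibition of 40% or more at the single tested concentration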;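 further: wild-type TIM10 isogenic control strain grown at permissive 25 °C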
tim10-1 conf: tim10-1 yeast growth inhibition, confirmed | shares compounds with tim10-1 inh | S. cerevisiae tim10-1 ts strain growth, BacTiter-Glo, 24 h | inhibition, % at 20 µM | hit rate 56% among 7,400;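 active means inhibition of yeast growth at or above a set limit in either of two repeat tests at 20 µM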;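 further: tim10-1 mutant grown at permissive 25 °C to find synthetic lethal compounds; 0% = DMSO yeast wells and 100% = medium wells without yeast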
TIM10 conf: TIM10 yeast growth inhibition, confirmed; shares compounds with TIM10 inh; S. cerevisiae tim10 strain growth, BacTiter-Glo luminescence, 24 h; inhibition, % at 10 µM; hit rate 63% among 4,600; AID 463215;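 active means inhibition of yeast growth at or above a set limit in either of two replicates at 10 µM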;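 further: this counterscreen used the strain with wild-type TIM10; 0% = yeast with DMSO and 100% = medium wells lacking yeast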
tim23-1 confirm: tim23-1 yeast growth inhibition, confirmed. S. cerevisiae tim23-1 growth, BacTiter-Glo luminescence, 24 h. shares compounds with tim23-1 inh. hit rate 83% among 4,400. inhibition, % at 20 µM;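 active means inhibition above about 39% in either of two replicate wells at 20 µM, limit read from the data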;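 further: temperature-sensitive tim23-1 mutant grown at 25 °C; 0% = DMSO wells with yeast and 100% = medium wells without yeast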
The depositor's hits bear a star; . = no result shown.

SMILES	tim23-1 inh	NLRP3 yeast inh	Yeast superoxide	tim10-1 inh	TIM10 inh	tim10-1 conf	TIM10 conf	tim23-1 confirm
CCOc1ccc(Br)cc1C1=NN(C(C)=O)C(c2ccc([N+](=O)[O-])s2)O1 (configuration not stated)	83*	16	.	64*	45*	71*	55*	65*
O=c1c2ccccc2c(-c2ccc(O)cc2)nn1-c1cccc(C(F)(F)F)c1	57*	6	104	42*	53*	36*	-6	56*
Cc1cccc(NC(=O)/C(C#N)=C\c2cccnc2)c1	79*	21	83	67*	66*	56*	59*	78*
Cc1[nH][nH]c(=O)c1C(c1ccc(-c2ccc(F)cc2)o1)c1c(C)[nH][nH]c1=O	85*	-7	91	51*	-43	13	.	60*
O=C(c1ccc([N+](=O)[O-])cc1[N+](=O)[O-])n1cnc2ccccc21	73*	16	156	69*	59*	76*	52*	84*
O=C(Cc1ccc(F)cc1)c1ccc(O)cc1O	55*	5	88	44*	37	35*	.	44*
Cc1ccc(S(=O)(=O)CC(=O)Nc2nc(-c3ccccc3)cs2)cc1	52*	26	93	44*	29	45*	.	47*
O=S(=O)(c1ccc2c(c1)OCCO2)N1CCN(Cc2ccc3c(c2)OCO3)CC1	60*	9	91	47*	50*	46*	51*	63*
O=C(Nc1ccccc1)Nc1ccc(Br)c(Cl)c1	-11	37	99	-8	-4	.	.	.
COc1cccc(C=O)c1OCCCOc1cccc2cccnc12	65*	2	99	45*	41*	33*	34*	55*
O=C(OCC(=O)C12CC3CC(CC(C3)C1)C2)c1ccc(O)cc1O	76*	13	112	53*	27	15	.	62*
Cc1ccc(CSc2nnc(CS(=O)Cc3ccc(Cl)cc3Cl)n2C)cc1 (configuration not stated)	51*	-2	97	47*	47*	37*	48*	44*
COc1ccc(S(=O)(=O)N2CCCCCC2)cc1	26	-11	93	33	25	.	.	.
CC(Nc1nc(-c2ccccc2)nc2ccccc12)c1ccccc1 (configuration not stated)	58*	19	122	44*	29	-27	.	33
COc1ccc(CCNC(=O)c2ccc3c(c2)OCCO3)cc1	20	17	91	1	2	.	.	.
O=C(Nc1nc2ccccc2[nH]1)c1ccc(F)cc1	8	18	113	9	13	.	.	.
NC(=S)NNC(=O)Nc1cccc(Cl)c1	5	6	96	-2	3	.	.	.
O=C(Nc1ncc(Cc2ccccc2)s1)c1cccs1	72*	40	92	51*	52*	50*	61*	52*
C=Cn1cc[n+](CC(=O)c2ccc(Br)s2)c1	-15	-4	110	-10	-8	.	.	.
COc1ccc(N(CC(=O)NCCC2=CCCCC2)S(=O)(=O)c2c(C)[nH]c(=O)[nH]c2=O)cc1	17	-13	107	5	-1	.	.	.
CCCN(CCC)C1CC(=O)N(Cc2ccccc2)C1=O (configuration not stated)	34	14	99	53*	42*	47*	39*	.
O=C(/C=C/c1ccoc1)c1ccccc1O	6	-22	101	15	11	.	.	.
O=C(Nc1ccccc1)C1=C[C@@H](c2ccc(Br)cc2)C[C@@H](OCCCCO)O1	55*	13	126	43*	33	45*	.	54*
CCC(C)c1ccc(S(=O)(=O)N2CCN3CCCC3C2)cc1 (configuration not stated)	16	20	96	8	-4	.	.	.
CC[n+]1c(/C=C2\C=C(C)CC(C)C2)sc2ccccc21 (configuration not stated)	35	-2	91	30	22	.	.	.
SMILES	tim23-1 inh	NLRP3 yeast inh	Yeast superoxide	tim10-1 inh	TIM10 inh	tim10-1 conf	TIM10 conf	tim23-1 confirm
N#CC(c1ccc(Cl)cc1)c1ccc2c(C(F)(F)F)cc(C(F)(F)F)nc2n1 (configuration not stated)	62*	20	96	71*	64*	49*	54*	60*
COc1ccc(-c2nc(-c3ccccc3)c(-c3cc([N+](=O)[O-])ccc3C)[nH]2)cc1O	53*	-3	107	44*	17	36*	.	58*
COc1ccc(OC)c(C(c2nnnn2C2CCCC2)N2CCc3ccccc3C2)c1 (configuration not stated)	52*	-8	99	42*	36	38*	.	42*
Cc1sc(NC(=O)c2ccco2)c(CN2CCN(c3ccccn3)CC2)c1C	59*	3	109	48*	27	32*	.	55*
CC(=O)N1c2ccc(S(=O)(=O)NC(CC(=O)O)c3ccc(Br)cc3)cc2CC1C (configuration not stated)	15	2	111	20	-2	.	.	.
C[C@H]1CC[C@]2(O[C@@H](CCO)C[C@H](O)[C@H]2O)O1	12	6	93	2	7	.	.	.
Cc1ccc(CCNC(=O)C2CCN(S(=O)(=O)c3ccc4c(c3)oc(=O)n4C)CC2)cc1	-2	-1	100	6	4	.	.	.
CCSc1nnc(NC(=O)c2cc(C)nc3ccccc23)s1	-4	21	114	19	3	.	.	.
CCC(C(=O)Nc1cc(C)cc(C)n1)c1ccccc1 (configuration not stated)	24	11	101	16	20	.	.	.
Nc1cc(N)nc(SCC(=O)NCc2ccc3c(c2)OCO3)n1	-7	-7	95	0	-10	.	.	.
Fc1ccc(Sc2nc(-c3ccccc3)nnc2C(F)(F)F)cc1	60*	16	110	60*	0	36*	.	55*
O=C1CSc2ccc(C(=O)Nc3cccc(S(=O)(=O)Nc4ccc(Br)cc4)c3)cc2N1	-2	6	97	-9	4	.	.	.
C=CC[n+]1c(-c2ccc(Cl)cc2Cl)csc1Nc1ccc(NC(C)=O)cc1	67*	22	93	60*	37	58*	.	78*
COc1ccc(-c2ccc(C(c3c(C)[nH][nH]c3=O)c3c(C)[nH][nH]c3=O)o2)c([N+](=O)[O-])c1	31	7	.	12	10	.	.	.
S=C(NCCc1ccc(Cl)cc1)Nc1ccc(Cl)cc1Cl	60*	43	93	50*	48*	56*	44*	66*
O=C(c1ccccc1)C(CCC(CN1CCOCC1)C(=O)c1ccccc1)CN1CCOCC1 (configuration not stated)	53*	41	85	54*	60*	48*	68*	47*
CCNC(=O)/C=C/c1ccccc1[N+](=O)[O-]	5	4	112	9	5	.	.	.
Oc1ccc(/C=N/Nc2ccc(C(F)(F)F)cn2)c(O)c1	78*	30	103	65*	65*	44*	72*	78*
O=C(Cc1c(F)cccc1Cl)N1CCOCC1	6	9	101	3	-3	.	.	.
